Among the data in PubChem BioAssay (NCI) are growth values, retold here.

What all share (assay): NCI-60 one-dose screen, 48 h (100 = growth as untreated, 0 = no growth, -100 = all killed)
Details in all cases: 10 µM unless noted

Test [1] deals with T-47D breast.
For test [2], the system named is BT-549 breast.
In test [3] the test system is MDA-MB-435 melanoma.
Test [4] deals with SW-620 colon.
In test [5] the test system is MCF7 breast.
In test [6] the test system is HCT-116 colon.
In test [7] the test system is HCC-2998 colon.
The test system of test [8] is KM12 colon.

Each structure is given as a SMILES string. This is part of a sample that, as a whole, favours compounds with a hit. Of some 83,000 tested, about 20% had one in any assay.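 Step 1: grow cells in 96-well plates. Step 2: add test compound at a single concentration. Step 3: incubate 48 h. Step 4: record percent growth.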 Values without a mark were called inactive. Active and inactive are the calls of the source. How the source made its calls: active means growth percent below 10; inactive means the rest.

Take `O=C(/C=C/c1ccc(Cl)nc1)c1ccc(Cl)cc1Cl`: the growth in test [1] was 91.6%; in test [2] it was 110%; in test [3], 89.9%; in test [4], -33.2% (active); in test [5] it was 17.1%; in test [6] it was 36.7%. Further, the growth in test [7] was 114%; in test [8], 76.5%.
On to `CN1CCN(C(=O)c2c3c(n4ccccc24)C(=O)c2ncccc2C3=O)CC1`, for which the growth was 93.3% in test [1]; 57.3% in test [2]; 76.1% in test [3]; 37.6% in test [4]; 26.9% in test [5]; 44.1% in test [6]. The growth in test [7] is 70.9%; in test [8], 65.4%.
`N#CC1=C(/N=C/c2ccccc2)Oc2c(ccc3ccccc23)C1c1ccccc1` (stereo not given): the growth in test [1] is 49.8%; in test [2], 4.18% (active); in test [3] it was -42.1% (active); in test [4] it was 23.9%; in test [5], 14.6%; in test [6] it was 8.77% (active). The growth was -12.2% (active) in test [7] and 19.2% in test [8].
For the compound `COc1cc(/C=C/C(=O)c2c(C)nc3ccccc3c2C)ccc1OCCCN1CCN(C(=O)c2ccco2)CC1`, the growth is 67.7% in test [1]; 86.3% in test [2]; 61.6% in test [3]; 68.3% in test [4]; 75.4% in test [5]; 76.6% in test [6]. The growth in test [7] was 46.5%; in test [8], 98%.
`c1cc2ccc3cc2cc1CNCCOCCNCc1ccc2ccc(cc2c1)CNCCOCCNC3`: the growth in test [1] was -23.8% (active); in test [2], 99.6%; in test [3], -90.2% (active); in test [4], 2.45% (active); in test [5], -17.1% (active); in test [6], -4.41% (active). The growth in test [7] was -57.4% (active); in test [8], -39% (active).
With `C=C(C)[C@@H]1CC[C@]2(C(=O)NC3CCCCC3)CC[C@]3(C)[C@H](CC[C@@H]4[C@@]5(C)CCC(=O)C(C)(C)[C@@H]5CC[C@]43C)[C@@H]12`, the growth in test [1] is 83.3%; in test [2] it was 92.8%; in test [3], 93.6%; in test [4] it was 93.6%; in test [5], 85.1%; in test [6], 76.3%. Moreover, the growth in test [7] is 107%; in test [8], 96%.
In the case of `COC(=O)c1ccc(C2Nc3ccc(S(=O)(=O)Nc4ccc(C)c(C)c4)cc3C3OCCC23)cc1` (stereo not given), the growth is 51.1% in test [1]; 84.7% in test [2]; 94.7% in test [3]; 78.5% in test [4]; 43.1% in test [5]; 62.1% in test [6]. Further, the growth in test [7] was 111%; in test [8], 78.1%.
Turning to `COc1ccc2[nH]c(O)c(/C=c3/cc4c(c(-c5cc(OC)c(OC)c(OC)c5)n3)=Nc3ccccc3-4)c2c1`, the growth in test [1] was 78.7%; in test [2], 69.5%; in test [3], 29.6%; in test [4] it was 62.8%; in test [5], 23.4%; in test [6], 36.8%. In addition, the growth in test [7] is 77.1%; in test [8], 52.5%.
As to `CN(C)CC1C(=O)O[C@H]2[C@H]1CC/C(COC(=O)c1cc3ccccc3[nH]1)=C\CC[C@@]1(C)O[C@@H]21` (stereo not given in full), the growth was -76.6% (active) in test [1]; -52% (active) in test [2]; -38.2% (active) in test [3]; -19.3% (active) in test [4]; -41.8% (active) in test [5]; -83.3% (active) in test [6]. Besides, the growth is -82% (active) in test [7] and 6.93% (active) in test [8].
In the case of `NC(=S)Nc1cccc(O)c1`, the growth was 106% in test [1]; 78.8% in test [2]; 98.6% in test [3]; 99.8% in test [4]; 98.8% in test [5]; 91.6% in test [6]. The growth in test [7] is 96.7%; in test [8], 106%.
Take `COc1ccc(NC(=O)CSc2nc(C)c(C(C)=O)n2-c2ccc([N+](=O)[O-])cc2)cc1`: the growth in test [1] is 87.8%; in test [2] it was 91.5%; in test [3], 93.2%; in test [4], 96.6%; in test [5], 93.9%; in test [6] it was 86.5%. Moreover, the growth in test [7] is 105%; in test [8], 107%.
As to `COc1ccc2c(c1)C(=O)/C(=C/c1ccc(OCC(=O)Nc3nccs3)cc1)O2`, the growth was 75.2% in test [1]; -84.2% (active) in test [2]; 92.5% in test [3]; -24% (active) in test [4]; 59.8% in test [5]; 15.6% in test [6]. The growth in test [7] was 113%; in test [8], 21.3%.
With `Cn1c(-c2c(N)n(Cc3ccc(C(F)(F)F)cc3)c3nc(C#N)c(C#N)nc23)nc2ccccc21`, the growth in test [1] is 4.18% (active); in test [2] it was 7.95% (active); in test [3], 14.9%; in test [4] it was 6.57% (active); in test [5] it was 8.74% (active); in test [6], -29% (active). Further, the growth in test [7] is 14.7%; in test [8] it was 5.33% (active).
Consider `COc1ccc2c(c1)CCCN2c1c2ccccc2nc2ccccc12`, for which the growth is 51.1% in test [1]; 7.21% (active) in test [2]; -17.9% (active) in test [3]; 24.7% in test [4]; 20.8% in test [5]; 6.8% (active) in test [6]. Besides, the growth in test [7] was -9.75% (active); in test [8], 5.15% (active).
With `COc1cc(/C=C/C(=O)N2CCN(C(=O)c3cc(OC)c(OC)c(OC)c3)CC2)ccc1OCCCN1C(=O)c2cccc3cccc(c23)C1=O`, the growth in test [1] was 61.9%; in test [2], 108%; in test [3], 95.6%; in test [4], 100%; in test [5], 90.4%; in test [6] it was 81.4%. Besides, the growth is 99.7% in test [7] and 79.6% in test [8].
